# PubChem BioAssay AID743449 (Broad Institute, 2014)
# About 90 (0.9%) of roughly 9,900 compounds were called active. Inconclusive results (about 2%) are left out.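 Rule for the calls: active = mean normalized replicate activity at least 50 and at least half of replicates each reaching 50; inconclusive = only one of the two criteria met; inactive = neither criterion met.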 For the sample, actives were picked, then their nearest neighbours and some compounds at random.
# Assay: reduction of CTGF mRNA in DLD1 cells – DLD1 colon cancer cells, RT-qPCR, single point, primary screen (AID 743449);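 note: 0% = neutral control wells and 100% = dasatinib control wells; higher means stronger suppression of CTGF expression like dasatinib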
# Conditions: 24 h, at 12.5 µM, active compounds read high
row,SMILES,inhibition
1,Cc1ccccc1-c1ccc([C@H]2[C@@H](CO)N3CCCCN(S(=O)(=O)Cc4ccccc4)C[C@H]23)cc1,-18.5% (inactive)
2,O=C(C[C@H]1C[C@@H]2c3cc(NC(=O)C4CCC4)ccc3O[C@@H]2[C@H](CO)O1)NC1CCCC1,-3.69% (inactive)
3,Cc1ccccc1-c1ccc([C@@H]2[C@H](CO)N3CCCCN(S(=O)(=O)Cc4ccccc4)C[C@@H]23)cc1,26% (inactive)
4,CCCC#Cc1ccc2c(c1)O[C@@H](CN(C)Cc1ccccn1)[C@@H](C)CN([C@@H](C)CO)S2(=O)=O,-16.9% (inactive)
5,COc1ccc(-c2ccc([C@@H]3[C@@H](CO)N4C(=O)CN(C(=O)Cc5ccccn5)C[C@@H]34)cc2)cc1,16.8% (inactive)
6,Cc1ccccc1-c1ccc([C@H]2[C@@H](CO)N3CCCCN(S(=O)(=O)Cc4ccccc4)C[C@@H]23)cc1,66% (active)
7,C[C@H](CO)N1C[C@H](C)[C@@H](CN(C)S(=O)(=O)c2cccs2)Oc2ccc(NC(=O)Nc3cccc4ccccc34)cc2C1=O,3.66% (inactive)
8,COc1ccc2c3c([nH]c2c1)[C@H](CO)N(C(=O)c1ccccn1)CC31CCN(S(C)(=O)=O)CC1,-21.9% (inactive)
9,C[C@@H]1CCCCO[C@H](CN(C)Cc2ccncc2)[C@H](C)CN([C@H](C)CO)C(=O)c2cc(NC(=O)Cc3ccccc3)ccc2O1,7.17% (inactive)
10,O=C(C[C@H]1CC[C@H]2[C@@H](COC[C@@H](O)CN2C(=O)c2ccc(F)cc2)O1)N1CCCCC1,-4.99% (inactive)
11,CCCC(=O)Nc1ccc2c(c1)C(=O)N(C)[C@H]1CC[C@@H](CC(=O)N3CCCCC3)O[C@@H]1CO2,-2.53% (inactive)
12,C[C@@H]1CN([C@H](C)CO)C(=O)c2ccccc2-c2ccccc2CO[C@@H]1CN(C)Cc1ccccc1C(F)(F)F,69.6% (active)
13,CCCNC(=O)N1[C@@H](C#N)[C@@H](c2ccc(C#Cc3cccc(F)c3)cc2)[C@@H]1CO,40.6% (inactive)
14,C[C@@H]1CN([C@@H](C)CO)S(=O)(=O)c2ccc(C#Cc3cccc(F)c3)cc2O[C@H]1CN(C)S(=O)(=O)c1cn(C)cn1,8.89% (inactive)
15,CCC(=O)N1C[C@H](C)[C@@H](OC)CN(C)C(=O)c2cc(NC(=O)Nc3ccc(Cl)cc3)ccc2OC[C@@H]1C,59.6% (active)
16,Cc1noc(C)c1S(=O)(=O)N(C)C[C@H]1OCc2ccccc2-c2ccccc2C(=O)N([C@H](C)CO)C[C@H]1C,-25.8% (inactive)
17,CC(C)(C)S(=O)N1Cc2cc(C(=O)NCc3ccc4c(c3)OCO4)nc(-c3cccc(-c4cc5ccccc5o4)c3)c2[C@H]1CCO (stereo partly drawn),20.7% (inactive)
18,C[C@H]1CN([C@@H](C)CO)C(=O)c2cccc(NC(=O)c3ccc(-c4nccs4)cc3)c2O[C@@H]1CN(C)C(=O)Nc1ccc(C(F)(F)F)cc1,72.5% (active)
19,CC(C)[C@@H]1CC=CC[C@@H](C)Oc2ccccc2C(=O)N(C)[C@H](Cc2ccccc2)C(=O)N1 (mixture of isomers),38.9% (inactive)
20,Cc1ccc(S(=O)(=O)Nc2ccc3c(c2)CC(=O)N([C@H](C)CO)C[C@@H](C)[C@@H](CN(C)S(=O)(=O)c2ccccc2)O3)cc1,57.6% (active)
21,COc1ccc2c3c(n(C)c2c1)[C@H](CO)N(Cc1ccncc1)CC31CN(C(=O)Nc2cccc(F)c2)C1,46.1% (inactive)

row,SMILES,inhibition
1,CCS(=O)(=O)Nc1ccc2c(c1)C(=O)N(C)C[C@H](OC)[C@H](C)CN(C(=O)c1ccc3c(c1)OCO3)[C@@H](C)CO2,-9.16% (inactive)
2,O=C(C[C@@H]1CC[C@@H](NC(=O)C2CCOCC2)[C@@H](CO)O1)NCC1CCCCC1,-39.2% (inactive)
3,CO[C@@H](CN(C)S(=O)(=O)c1ccc(C)cc1)[C@@H](C)CN([C@H](C)CO)S(=O)(=O)c1cccc(Cl)c1,74.7% (active)
4,C[C@@H]1CN([C@@H](C)CO)C(=O)c2cccc(NC(=O)c3nc4ccccc4s3)c2O[C@@H]1CN(C)C(=O)Nc1ccc2c(c1)OCO2,13.9% (inactive)
5,COc1ccc(S(=O)(=O)Nc2ccc3c(c2)C(=O)N([C@H](C)CO)C[C@H](C)[C@H](CN(C)S(=O)(=O)c2ccc(Cl)cc2)OCCCC[C@@H](C)O3)cc1,-2.26% (inactive)
6,CC(C)(C)S(=O)N1Cc2cc(C(=O)NCc3ccc4c(c3)OCO4)nc(-c3cccc(-c4cccc(F)c4)c3)c2[C@@H]1CCO (stereo partly drawn),55.2% (active)
7,O=C(Nc1ccc2c(c1)[C@H]1C[C@@H](CC(=O)N3CCc4ccccc4C3)O[C@H](CO)[C@H]1O2)c1ccc2c(c1)OCO2,56.2% (active)
8,CO[C@@H]1CN(C)C(=O)c2cc(NS(=O)(=O)c3cccc(Cl)c3)ccc2OC[C@H](C)NC[C@@H]1C,4.93% (inactive)
9,COc1cccc(C(=O)Nc2ccc3c(c2)C(=O)N(C)[C@@H]2CC[C@H](CC(=O)N[C@@H](C)c4ccccc4)O[C@@H]2CO3)c1,-43.4% (inactive)
10,Cc1cccc(S(=O)(=O)N[C@@H]2CC[C@@H](CCNC(=O)Nc3cc(F)ccc3F)O[C@H]2CO)c1,-12.4% (inactive)
11,C[C@@H]1CN([C@H](C)CO)C(=O)CCCn2nncc2CO[C@H]1CN(C)C(=O)c1cc(-c2ccccc2)on1,-10.9% (inactive)
12,COCCNC(=O)C[C@@H]1C[C@H]2c3cc(NC(=O)CN(C)C)ccc3O[C@H]2[C@H](CO)O1,0.098% (inactive)
13,CCCNC(=O)N1[C@@H]2Cn3c(cccc3=O)[C@H]1[C@@H](C(=O)N1CCC(Cc3ccccc3)CC1)[C@@H]2CO,-24.7% (inactive)
14,COc1ccc(S(=O)(=O)Nc2ccc3c(c2)C(=O)N([C@@H](C)CO)C[C@@H](C)[C@@H](CN(C)Cc2ccc(C(F)(F)F)cc2)OCCCC[C@H](C)O3)cc1,-37.9% (inactive)
15,CO[C@@H]1CN(C)C(=O)c2ccc(NC(=O)c3nc4ccccc4s3)cc2OC[C@@H](C)N(Cc2cccnc2)C[C@H]1C,68.4% (active)
16,COCC(=O)N1[C@H](CO)[C@@H](c2ccccc2)C12CN(C(=O)c1ccccc1)C2,-0.941% (inactive)
17,O=S(=O)(c1ccccc1)N1CCCCN2[C@H](C1)[C@@H](c1ccc(C#CC3CCCC3)cc1)[C@@H]2CO,50.5% (active)
18,Cc1cccc(-c2ccc([C@@H]3[C@@H](CO)N4CCCCN(S(=O)(=O)c5ccccc5F)C[C@@H]34)cc2)c1,63.6% (active)
19,CCS(=O)(=O)N1CC(=O)N2[C@H](CO)[C@@H](c3ccc(C4=CCCCC4)cc3)[C@@H]2C1,0.977% (inactive)
20,COc1ccc(S(=O)(=O)N(C)C[C@H]2Oc3ccc(NC(=O)Nc4ccc(C(F)(F)F)cc4)cc3C(=O)N([C@@H](C)CO)C[C@@H]2C)cc1,-95.1% (inactive)
21,COc1ccc(C#Cc2ccc3c(c2)[C@H]2[C@H](CCN2S(=O)(=O)c2ccccc2C)[C@@H](CO)N3C)cc1,-15.4% (inactive)

row,SMILES,inhibition
1,Cc1ccc(S(=O)(=O)Nc2ccc3c(c2)C(=O)N([C@H](C)CO)C[C@H](C)[C@@H](CN(C)S(=O)(=O)c2cccs2)OCCCC[C@H](C)O3)cc1,-31% (inactive)
2,COc1ccc(NC(=O)N2CCCCN3[C@H](CO)[C@H](c4ccc(-c5ccccc5F)cc4)[C@H]3C2)cc1,-50.7% (inactive)
3,COc1ccc(C(=O)N2C[C@@H]3[C@H](c4ccccc42)[C@H](CO)N3C(=O)NC(C)C)cc1,-12.1% (inactive)
4,CO[C@H]1CC[C@@H]2CCOc3ccc(C#N)cc3C(=O)N(C)C[C@@H](c3ccccc3)CC(=O)N(C)C[C@@H]1O2,-39.9% (inactive)
5,COc1cccc(-c2ccc([C@H]3[C@H](C#N)N(C(=O)Cc4ccncc4)[C@H]3CO)cc2)c1,-33.7% (inactive)
6,CN1c2ccc(Br)cc2[C@@H]2[C@@H](CCN2S(=O)(=O)c2ccccc2F)[C@@H]1CO,9.29% (inactive)
7,CCc1nc(N2[C@H](CO)[C@@H](c3ccccc3-c3ccc(F)cc3)[C@@H]2C#N)sc1C,55.4% (active)
8,C[C@H]1CN([C@@H](C)CO)C(=O)c2ccccc2-c2ccccc2CO[C@@H]1CN(C)S(=O)(=O)c1cn(C)cn1,-12.7% (inactive)
9,COc1cccc(-c2ccc([C@H]3[C@@H](CO)N(C(=O)Cc4ccncc4)[C@H]3C#N)cc2)c1,-2.53% (inactive)
10,C[C@H]1CN([C@@H](C)CO)C(=O)CCCn2nncc2CO[C@H]1CN(C)C(=O)Nc1ccc2c(c1)OCCO2,-11.1% (inactive)
11,CO[C@@H](CN(C)S(=O)(=O)c1cccc(Cl)c1)[C@H](C)CN(C(=O)Nc1ccccc1F)[C@H](C)CO,-17% (inactive)
12,CCC(=O)N1CC2(C1)[C@H](c1ccc(-c3ccc(F)cc3)cc1)[C@H](CO)N2C(C)=O,5.26% (inactive)
13,Cc1ccc(S(=O)(=O)Nc2ccc3c(c2)C(=O)N([C@H](C)CO)C[C@@H](C)[C@H](CN(C)S(=O)(=O)c2cccs2)OCCCC[C@@H](C)O3)cc1,57.5% (active)
14,C[C@@H]1CN([C@H](C)CO)C(=O)c2ccccc2-c2ccccc2CO[C@@H]1CN(C)C(=O)Nc1ccc(-c2ccccc2)cc1,39.6% (inactive)
15,C[C@@H]1CC=CC[C@@H](c2cccc(Cl)c2)NC(=O)[C@H](Cc2ccccc2)N(C)C(=O)c2ccccc2O1 (mixture of isomers),50.4% (active)
16,C[C@@H]1CN([C@H](C)CO)C(=O)c2cccc(NC(=O)c3nc4ccccc4s3)c2O[C@@H]1CN(C)C(=O)Nc1ccc2c(c1)OCO2,6.24% (inactive)
17,COc1ccccc1NC(=O)N1CCCCN2[C@@H](CO)[C@@H](c3ccc(-c4cccc(C#N)c4)cc3)[C@@H]2C1,-18.2% (inactive)
18,CO[C@@H]1CN(C)C(=O)c2cc(NC(=O)Nc3ccccc3F)ccc2OC[C@H](C)N(CCC(F)(F)F)C[C@H]1C,21% (inactive)
19,COC(=O)C[C@H]1CC[C@@H](N)[C@@H](CO)O1,15.9% (inactive)
20,N#C[C@@H]1[C@H](c2ccc(-c3cccc(F)c3)cc2)[C@@H](CO)N1C(=O)CN1CCOCC1,0.153% (inactive)
